Sampled rows, rich in hits. Any-hit rate of the full collection: about 0.96%.
TRHR enhancer-1 – allosteric enhancers of human TRH receptor. TRHR cells, fluo-8 calcium fluorescence, EC20 TRH enhancement. enhancement, % at 2 µM. hit rate 0.66% among 360,000. AID 493056; in the data active = enhancement above about 30%; also: 0% is about no effect
Target sequence (P34981 whole entry, looked up): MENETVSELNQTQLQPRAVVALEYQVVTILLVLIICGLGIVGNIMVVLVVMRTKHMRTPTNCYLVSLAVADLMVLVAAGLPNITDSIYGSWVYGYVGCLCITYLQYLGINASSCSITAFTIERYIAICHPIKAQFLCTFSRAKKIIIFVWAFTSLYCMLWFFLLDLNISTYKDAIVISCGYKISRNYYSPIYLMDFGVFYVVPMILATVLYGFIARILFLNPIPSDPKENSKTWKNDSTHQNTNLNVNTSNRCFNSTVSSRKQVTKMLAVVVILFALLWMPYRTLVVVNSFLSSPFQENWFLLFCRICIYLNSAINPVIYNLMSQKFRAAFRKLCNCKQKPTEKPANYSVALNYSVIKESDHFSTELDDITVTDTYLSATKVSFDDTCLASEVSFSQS
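Enhancer read-out: after compound pinning and an initial kinetic agonist-mode read, an EC20 of TRH (10 nM final) was injected and fluo-8 calcium signal (Ex 480/Em 530) followed at 1 s/cycle for 100 cycles in TRHR-expressing cells.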
TRPV1 ag – agonists of human vanilloid receptor 1 (TRPV1). activation, % at 8.33 µM. hit rate 0.19% among 320,000. TRPV1-expressing cells, Fluo-8 calcium influx, agonist mode; in the data active = activation above about 80%; inconclusive = between about 30% and that limit; also: 0% is about no effect
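Fluo-8 calcium influx in TRPV1-expressing cells, kinetic read (ex 480/em 520 nm). Compound added and read 3 min for agonist activity, followed by capsaicin at EC20 final and 2 min further read for enhancement.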
TRPML1 agonist – human mucolipin-1 channel agonism | hit rate 0.12% among 410,000 | AID 624414 | Q9GZU1 | TRPML1-expressing cells, Ca2+ dye fluorescence, FDSS | activation, % (no concentration beside the values); in the data active = activation above about 50%; inconclusive = mostly about 30% to 49%; also: 0% is about no effect
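Tetracycline-induced TRPML1-DL cells are seeded and incubated overnight before loading with a no-wash Ca2+ dye and quencher. Agonist activity is taken from the 110 s fluorescence read following compound pin-transfer on an FDSS, before EC80 54-4 challenge.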
TRHR agonist-1 – agonists of human TRH receptor. P34981. TRHR cells, calcium flux fluo-8, FDSS agonist mode. activation, % at 2 µM. hit rate 0.18% among 360,000; in the data active = activation above about 30%; also: 0% is about no effect
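TRHR-expressing cells loaded with fluo-8 calcium dye; 23 nL library compound pin-transferred, kinetic FDSS fluorescence (Ex 480/Em 530) recorded about 180 s for agonist-induced calcium release, before a 10 nM TRH EC20 addition for potentiator mode.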
TRPML1 blocker – inhibitors of human TRPML1 channel; Q9GZU1; TRPML1-inducible cells, Ca2+ dye fluorescence, FDSS; stronger effect = lower value; inhibition of EC80 agonist-evoked calcium signal; activity change, negative = inhibition, % (no concentration beside the values); hit rate 0.02% among 390,000; AID 624415; in the data active = activity change below about -50%; inconclusive = between about -30% and that limit;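 also: stimulus is agonist 54-4 at its EC80 concentration; % is scaled to controls: 0 for no effect and ±100 for the full control effect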
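TRPML1-DL cells, Tet-induced overnight (~16 h, 37 °C) at 1,500 cells/well, were loaded with Ca8 no-wash dye plus quencher for 45-90 min at room temperature. Compounds were pinned during FDSS kinetic reading; agonist 54-4 at EC80 (4 uM final) then added.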
TRPV1 potentiator – potentiators of human vanilloid receptor 1 (TRPV1); Q8NER1; TRPV1-expressing cells, Fluo-8 calcium influx, capsaicin EC20 potentiation; potentiation, % at 8.33 µM; hit rate 0.02% among 320,000; AID 540277; in the data active = potentiation above about 80%; inconclusive = between about 30% and that limit; also: 0% is about no effect
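Cells expressing TRPV1 were dye-loaded with Fluo-8 and read kinetically: 10 s baseline, 3 min after compound (agonist portion), then 2 min after EC20 capsaicin (allosteric enhancer portion). Calcium-bound dye fluorescence at 480/520 nm.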
TRHR enhancer-2 – human TRH receptor allosteric enhancement confirmation; TRH receptor cell assay, enhancer confirmation qHTS; activity change, negative = inhibition, % at 46.1 µM; AID 493076; shares compounds with TRHR enhancer-1; 970 tested, under 10 active;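 also: compound effect scored on response to added TRH at EC20 of 10 nM; 0% is about no effect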
TRHR agonist-2 – human TRH receptor agonism confirmation | TRHR-expressing cells, agonist activation read-out | Potency, µM (top dose mostly 46.1 µM), for inactives: at the highest dose activation, hits mostly activators | hit rate 8% among 970 | shares compounds with TRHR enhancer-1; also: potency is read from the fitted curve at half-maximal effect; 0% is about no effect; nearly all actives have a fitted effect of over 75% in size
The depositor's hits bear a star; ? = inconclusive; . = no result given. Unless noted, calls follow the shape of the dose curve; as a rule, active = well fitted curve in the direction sought with a large enough effect; inconclusive = small, poorly fitted or top-dose-only effect, or another doubt; inactive = no such curve, though single readings can be large; an effect the other way counts as inactive or inconclusive.

SMILES	TRHR enhancer-1	TRPV1 ag	TRPML1 agonist	TRHR agonist-1	TRPML1 blocker	TRPV1 potentiator	TRHR enhancer-2	TRHR agonist-2
C[n+]1c(/C=C/c2ccc(F)cc2)ccc2ccccc21	.	.	-1	.	.	.	.	.
O=C(NCC1CCCO1)c1ccc2c(=O)n(CCc3ccccc3)c(=O)[nH]c2c1 (stereo not given)	46*	1	0	2	-2	2	0	2%
COc1cccc(-n2c(CN3CCN(Cc4ccccc4)CC3)nc3ccc([N+](=O)[O-])cc3c2=O)c1	3	1	.	0	.	1	.	.
Cc1[nH]c2ccccc2c1C(c1c[nH]c2ccccc12)c1c(C)[nH]c2ccccc12	.	.	3	.	.	.	.	.
CCN(CC)S(=O)(=O)c1cccc(C(=O)N/N=C(\C)c2ccc(O)cc2O)c1	-3	2	0	25	3	0	3	?
O=C(Nc1ccc(S(=O)(=O)Nc2nccc(C3Cc4ccccc4C(=O)O3)n2)cc1)c1ccccc1 (stereo not given)	43*	-1	2	0	19	7	-5	1%
COC(=O)CN(c1nc(C)cc(OC)n1)S(=O)(=O)c1ccccc1	68*	6	3	-1	-6	0	-7	2%
COc1ccccc1N1C(=O)c2cccc3c(N(C)CCO)ccc(c23)C1=O	5	12	17	61*	-4	?	5	21µM*
COc1ccc(N(C(C)C(=O)N(C)Cc2ccccc2)S(C)(=O)=O)cc1 (stereo not given)	50*	-1	.	0	.	3	1	0%
C(=C\c1nc2ccccc2nc1/C=C/c1ccc2c(c1)OCO2)/c1ccc2c(c1)OCO2	.	.	1	.	.	.	.	.
Cc1nc2c(c(C)nn2-c2ccccc2)c(C)c1CCC(=O)NCCc1ccccc1	3	.	2	0	-14	.	.	.
Cn1c(SCC(=O)NCc2ccco2)nnc1-c1ccc(S(=O)(=O)N2CCOCC2)cc1	47*	2	5	0	-2	26	-3	-1%
CCc1ccc(NC(=S)N2CCN(C)CC2)cc1	58*	4	1	1	13	9	4	-1%
NS(=O)(=O)c1ccc(NC(=O)COC(=O)c2cn(-c3ccccc3)nc2-c2ccc(F)cc2)cc1	45*	?	1	1	15	-12	-8	?
Cc1cnc(C(=O)OCC(=O)c2ccc(C3CCCCC3)cc2)cn1	7	0	2	-1	0	1	.	.
C=C1C=C(C(F)F)n2ncc(C(=O)Nc3cccc(CC)c3)c2N1	.	.	0	.	.	.	.	.
Cc1c(-n2cc(C(=O)c3ccccc3O)cc(C#N)c2=O)c(=O)n(-c2ccccc2)n1C	-2	3	5	42*	-21	20	-8	?
CCCCNC(=O)c1cn(-c2ccc(OCC)cc2)c(=O)c2cc(OC)c(OC)cc12	47*	24	2	1	-9	-17	5	1%
CCOc1ccc(-c2csc3ncn(-c4ccc(OC)cc4)c(=O)c23)cc1	44*	3	-1	-2	0	14	-3	1%
COC(=O)[C@H](Cc1ccccc1)N(C)S(=O)(=O)c1cccc(S(=O)(=O)N(C)[C@@H](Cc2ccccc2)C(=O)OC)c1	-2	0	3	1	23	-5	.	.
CC(C)c1ccc(N(CC(=O)NCCCN2CCOCC2)S(=O)(=O)c2ccccc2)cc1	48*	-1	0	0	-13	7	-2	2%
Cn1nnnc1Sc1ncnc2scc(-c3ccccc3F)c12	5	.	.	-1	.	.	.	.
O=C(CCCCl)Oc1ccc2cc(-c3ccc4ccccc4n3)c(=O)oc2c1	2	13	25	32*	12	11	9	?
O=C1C[C@H]2C=CCc3cccc(c32)CN1Cc1ccc(Br)cc1	.	.	0	.	.	.	.	.
COC(=O)c1ccccc1NC(=O)CCCn1nc([N+](=O)[O-])c(Br)c1C	0	1	1	28	-9	-2	-7	2%
CCOC(=O)c1c(C)n(-c2ccccc2)c2ccc(O)cc12	46*	-9	0	-1	-7	10	-4	2%
Cc1nc([N+](=O)[O-])cn1CC(O)c1ccc2c(c1)OCO2 (stereo not given)	.	.	-1	.	.	.	.	.

Screens deposited in PubChem BioAssay by National Center for Advancing Translational Sciences (NCATS).
